This is an account of results in the supplement of paper PMC10849652.

About 7,900 targets were measured; listed, in parts, are those with a hit and a random draw of the rest. About 0.6% of all pairs of compound and target were hits. A number with no mark means an inactive call.

UniProt Q96EU6, sequence (Q96EU6 whole entry, looked up): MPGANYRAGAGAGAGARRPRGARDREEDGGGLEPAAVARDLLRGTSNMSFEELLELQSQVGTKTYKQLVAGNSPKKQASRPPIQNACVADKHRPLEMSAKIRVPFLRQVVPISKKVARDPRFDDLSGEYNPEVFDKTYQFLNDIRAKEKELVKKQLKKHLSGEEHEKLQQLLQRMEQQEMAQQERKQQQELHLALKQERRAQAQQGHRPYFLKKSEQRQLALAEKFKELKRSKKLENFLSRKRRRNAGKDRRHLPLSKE
UniProt O14796, sequence (O14796 whole entry, looked up): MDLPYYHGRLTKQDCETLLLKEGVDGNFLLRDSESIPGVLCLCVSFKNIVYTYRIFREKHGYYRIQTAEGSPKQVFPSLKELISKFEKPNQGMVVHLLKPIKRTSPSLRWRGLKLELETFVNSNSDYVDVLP
UniProt Q5PRF9, sequence (Q5PRF9 whole entry, looked up): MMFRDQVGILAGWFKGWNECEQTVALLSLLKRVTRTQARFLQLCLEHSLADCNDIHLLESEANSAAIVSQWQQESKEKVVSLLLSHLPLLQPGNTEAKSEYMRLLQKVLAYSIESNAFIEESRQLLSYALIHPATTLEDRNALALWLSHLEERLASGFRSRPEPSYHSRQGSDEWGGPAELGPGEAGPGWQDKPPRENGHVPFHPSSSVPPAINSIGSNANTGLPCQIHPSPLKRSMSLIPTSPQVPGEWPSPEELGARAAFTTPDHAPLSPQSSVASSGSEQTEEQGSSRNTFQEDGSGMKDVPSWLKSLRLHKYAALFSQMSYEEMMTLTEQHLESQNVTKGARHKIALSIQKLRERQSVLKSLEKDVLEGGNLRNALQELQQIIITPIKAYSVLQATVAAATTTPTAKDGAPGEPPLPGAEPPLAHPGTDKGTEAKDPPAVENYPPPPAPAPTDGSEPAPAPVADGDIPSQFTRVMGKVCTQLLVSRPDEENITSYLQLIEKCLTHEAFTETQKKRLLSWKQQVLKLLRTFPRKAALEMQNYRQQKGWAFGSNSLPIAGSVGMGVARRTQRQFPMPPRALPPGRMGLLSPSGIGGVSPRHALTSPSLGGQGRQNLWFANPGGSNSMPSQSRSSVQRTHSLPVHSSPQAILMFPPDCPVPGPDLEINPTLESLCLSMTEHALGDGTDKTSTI
UniProt Q8IZQ5, sequence (Q8IZQ5 whole entry, looked up): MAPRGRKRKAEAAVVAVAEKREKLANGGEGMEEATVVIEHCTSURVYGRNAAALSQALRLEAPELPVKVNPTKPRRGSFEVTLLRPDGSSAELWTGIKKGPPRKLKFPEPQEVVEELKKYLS
UniProt Q7L099, sequence (Q7L099 whole entry, looked up): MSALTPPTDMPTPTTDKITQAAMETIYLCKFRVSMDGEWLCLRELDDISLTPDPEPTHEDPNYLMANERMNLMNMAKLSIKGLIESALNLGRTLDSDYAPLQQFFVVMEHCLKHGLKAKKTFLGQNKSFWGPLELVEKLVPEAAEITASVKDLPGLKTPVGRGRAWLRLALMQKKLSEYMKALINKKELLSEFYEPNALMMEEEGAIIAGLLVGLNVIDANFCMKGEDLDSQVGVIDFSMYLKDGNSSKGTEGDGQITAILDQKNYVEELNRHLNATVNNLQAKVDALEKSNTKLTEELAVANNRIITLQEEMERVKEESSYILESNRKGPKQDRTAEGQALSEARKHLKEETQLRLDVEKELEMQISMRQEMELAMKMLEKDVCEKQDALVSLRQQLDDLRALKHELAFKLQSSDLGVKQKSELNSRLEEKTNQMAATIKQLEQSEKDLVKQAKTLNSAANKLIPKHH
UniProt Q9BY42, sequence (Q9BY42 whole entry, looked up): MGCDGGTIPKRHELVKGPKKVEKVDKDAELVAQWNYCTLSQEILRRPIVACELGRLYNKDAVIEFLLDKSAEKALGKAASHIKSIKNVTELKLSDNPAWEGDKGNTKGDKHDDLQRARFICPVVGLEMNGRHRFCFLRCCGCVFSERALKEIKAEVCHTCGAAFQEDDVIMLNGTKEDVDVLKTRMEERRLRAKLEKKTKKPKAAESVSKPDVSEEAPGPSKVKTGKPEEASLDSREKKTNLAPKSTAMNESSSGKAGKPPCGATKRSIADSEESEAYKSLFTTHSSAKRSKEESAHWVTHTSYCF
UniProt Q9BQY4, sequence (Q9BQY4 whole entry, looked up): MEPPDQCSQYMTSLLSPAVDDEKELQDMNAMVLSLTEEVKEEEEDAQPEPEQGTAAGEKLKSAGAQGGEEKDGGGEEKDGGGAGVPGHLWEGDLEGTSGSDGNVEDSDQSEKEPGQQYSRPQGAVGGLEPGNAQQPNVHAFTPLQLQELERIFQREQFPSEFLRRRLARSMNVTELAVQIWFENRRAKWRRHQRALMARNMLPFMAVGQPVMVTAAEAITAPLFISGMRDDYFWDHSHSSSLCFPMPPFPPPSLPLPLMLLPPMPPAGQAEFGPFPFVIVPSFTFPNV
UniProt Q5T160, sequence (Q5T160 whole entry, looked up): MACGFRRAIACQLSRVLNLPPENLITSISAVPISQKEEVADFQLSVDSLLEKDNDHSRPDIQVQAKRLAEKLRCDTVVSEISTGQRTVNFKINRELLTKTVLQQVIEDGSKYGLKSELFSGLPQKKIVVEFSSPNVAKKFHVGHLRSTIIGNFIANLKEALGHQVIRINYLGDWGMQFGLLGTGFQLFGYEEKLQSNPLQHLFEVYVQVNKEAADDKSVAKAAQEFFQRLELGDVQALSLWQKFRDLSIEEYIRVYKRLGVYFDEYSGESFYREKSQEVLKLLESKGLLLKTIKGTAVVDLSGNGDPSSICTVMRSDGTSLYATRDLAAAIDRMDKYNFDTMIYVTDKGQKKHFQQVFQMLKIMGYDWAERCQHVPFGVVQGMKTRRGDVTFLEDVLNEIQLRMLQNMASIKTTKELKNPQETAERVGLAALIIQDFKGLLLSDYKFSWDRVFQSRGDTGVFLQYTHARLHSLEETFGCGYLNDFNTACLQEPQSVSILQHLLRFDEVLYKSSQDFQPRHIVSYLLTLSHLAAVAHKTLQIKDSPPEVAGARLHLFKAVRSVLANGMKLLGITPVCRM
UniProt P04049, sequence (P04049 whole entry, looked up): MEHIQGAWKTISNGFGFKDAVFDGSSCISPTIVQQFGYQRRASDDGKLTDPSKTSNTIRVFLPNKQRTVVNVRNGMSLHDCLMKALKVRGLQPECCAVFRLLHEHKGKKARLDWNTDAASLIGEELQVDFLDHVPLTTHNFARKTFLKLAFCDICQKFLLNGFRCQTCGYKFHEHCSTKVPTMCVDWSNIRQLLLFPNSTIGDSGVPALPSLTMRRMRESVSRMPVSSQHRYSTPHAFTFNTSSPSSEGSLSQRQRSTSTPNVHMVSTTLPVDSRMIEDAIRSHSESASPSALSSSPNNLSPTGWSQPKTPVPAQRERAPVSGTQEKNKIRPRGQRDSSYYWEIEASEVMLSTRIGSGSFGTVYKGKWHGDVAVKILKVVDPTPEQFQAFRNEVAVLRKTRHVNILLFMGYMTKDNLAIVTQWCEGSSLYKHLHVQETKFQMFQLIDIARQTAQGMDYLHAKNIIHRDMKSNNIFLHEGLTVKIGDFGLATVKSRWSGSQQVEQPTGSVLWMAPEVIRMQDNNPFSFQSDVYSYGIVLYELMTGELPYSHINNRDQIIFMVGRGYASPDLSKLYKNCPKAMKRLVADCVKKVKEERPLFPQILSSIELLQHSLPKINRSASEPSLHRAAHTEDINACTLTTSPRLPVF
UniProt Q9H4A4, sequence (Q9H4A4 whole entry, looked up): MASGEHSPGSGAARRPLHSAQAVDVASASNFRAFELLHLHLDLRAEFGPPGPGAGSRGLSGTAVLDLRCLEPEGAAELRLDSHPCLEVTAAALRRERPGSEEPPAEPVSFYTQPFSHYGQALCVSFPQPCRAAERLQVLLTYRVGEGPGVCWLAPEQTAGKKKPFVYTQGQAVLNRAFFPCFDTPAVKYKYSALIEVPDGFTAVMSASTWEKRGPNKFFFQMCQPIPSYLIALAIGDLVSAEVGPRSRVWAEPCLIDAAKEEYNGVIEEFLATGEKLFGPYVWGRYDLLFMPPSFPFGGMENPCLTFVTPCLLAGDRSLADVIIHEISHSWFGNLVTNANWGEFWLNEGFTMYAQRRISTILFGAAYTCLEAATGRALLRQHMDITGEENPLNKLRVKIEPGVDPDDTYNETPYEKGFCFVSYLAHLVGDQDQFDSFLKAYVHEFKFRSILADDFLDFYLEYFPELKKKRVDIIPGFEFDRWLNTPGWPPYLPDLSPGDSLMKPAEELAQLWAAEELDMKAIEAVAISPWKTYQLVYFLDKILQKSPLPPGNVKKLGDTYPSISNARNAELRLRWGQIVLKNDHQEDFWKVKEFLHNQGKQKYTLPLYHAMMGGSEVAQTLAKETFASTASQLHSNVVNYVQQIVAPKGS
UniProt O43819, sequence (O43819 whole entry, looked up): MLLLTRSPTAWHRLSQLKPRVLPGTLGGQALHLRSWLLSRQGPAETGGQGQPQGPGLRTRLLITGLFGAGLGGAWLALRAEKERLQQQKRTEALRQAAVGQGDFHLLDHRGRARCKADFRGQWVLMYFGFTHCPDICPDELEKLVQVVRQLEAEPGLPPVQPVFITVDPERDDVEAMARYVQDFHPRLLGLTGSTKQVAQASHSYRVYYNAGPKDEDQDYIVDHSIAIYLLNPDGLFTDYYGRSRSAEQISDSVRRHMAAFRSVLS
UniProt P35244, sequence (P35244 whole entry, looked up): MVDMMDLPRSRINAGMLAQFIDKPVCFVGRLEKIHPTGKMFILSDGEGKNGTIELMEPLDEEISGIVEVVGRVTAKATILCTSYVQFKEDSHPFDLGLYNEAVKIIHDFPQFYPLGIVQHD
UniProt O15127, sequence (O15127 whole entry, looked up): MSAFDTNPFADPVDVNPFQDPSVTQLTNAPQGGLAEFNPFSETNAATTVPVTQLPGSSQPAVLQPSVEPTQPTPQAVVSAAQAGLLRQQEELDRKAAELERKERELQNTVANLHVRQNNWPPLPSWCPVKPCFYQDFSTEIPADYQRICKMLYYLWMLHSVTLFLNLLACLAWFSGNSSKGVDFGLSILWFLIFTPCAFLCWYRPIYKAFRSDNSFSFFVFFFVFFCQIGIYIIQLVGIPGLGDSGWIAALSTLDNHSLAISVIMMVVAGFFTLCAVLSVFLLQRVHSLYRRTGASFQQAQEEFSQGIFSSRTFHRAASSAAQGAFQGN

Compound in one experiment: CN1C2=C(C3=C1C(=O)N(N=C3)CC4=CC(=CC=C4)N)SC(=C2)S(=O)C
The experiment can be described thus: log2 fold change, soluble protein after heating vs DMSO (PISA); higher = thermal stabilisation; K562 cells, 10 uM, 30 min; active = over 0.2 and 3.5 SD of the protein, either way, in both replicates (recomputed). A digest of the protocol: (§1)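 K562 cells at 2×10^6 cells/mL were given 10 μM compound for 30 min. Aliquots then went through 3 min of heating across 48°C-58°C, were pooled, and were extracted in PBS with 0.5% NP-40 at 4°C, and the supernatant after 21,000xg for 90 min was quantified by TMTpro 16plex LC-MS/MS with channel sums equalised. Thermal stability relative to control samples, from duplicates, is given as log2 fold change.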
Turning to RARS2 (UniProt Q5T160), the log2 fold change was -0.065. Take RRP36 (UniProt Q96EU6): the log2 fold change was 0.316.

On to RCOR1 (UniProt Q9UKL0), for which the log2 fold change was -0.024. For the target RPS18 (UniProt P62269), the log2 fold change is 0.096. With RPA3 (UniProt P35244), the log2 fold change is -0.054. As to RPS6KA3 (UniProt P51812), the log2 fold change is -0.043.

With RHOXF2 (UniProt Q9BQY4), the log2 fold change was 0.074. The same measure, in the same setting: the figure for SCAMP2 (UniProt O15127) is -0.006; for SAMD4B (UniProt Q5PRF9) it is 0.089. Turning to RAD50, A0A494C0Y7, the log2 fold change was 0.097. In the case of RNF167 (UniProt Q9H6Y7), the log2 fold change was 0.05. Consider SLC19A1 (UniProt P41440), for which the log2 fold change was -0.109.

In the case of SH2D1B (UniProt O14796), the log2 fold change was 0.235. Same read-out and setting: the figure for RHOA (UniProt P61586) is -0.037.

For RNPEP (UniProt Q9H4A4), the log2 fold change was -0.036. In the case of RDH10 (UniProt Q8IZV5), the log2 fold change was -0.19. Turning to RAF1 isoform 2 (UniProt P04049), the log2 fold change is -0.129. On the same count and under the same terms, the figure for ROCK1 (UniProt Q13464) is 0.031. RUFY1 (UniProt Q96T51): the log2 fold change was 0.032.

Consider SCAMP2 (UniProt H3BUB6), for which the log2 fold change was 0.064. In the case of RAD51 (UniProt Q06609), the log2 fold change is -0.075. The same measure, in the same setting: the figure for SERINC1 (UniProt Q9NRX5) is -0.194; for SCO2 (UniProt O43819) it is -0.014. Take SELENOH (UniProt Q8IZQ5): the log2 fold change was 0.084. For the target RPS25 (UniProt P62851), the log2 fold change was 0.122. Turning to RTF2 (UniProt Q9BY42), the log2 fold change was -0.017. Consider RAB5IF isoform 5 (UniProt Q9BUV8), for which the log2 fold change is 0.003. Regarding SIK3 (UniProt H0Y4E8), the log2 fold change is -0.019. Still for that read-out and setting: the figure for RPAIN isoform 8 (UniProt Q86UA6) is -0.044. RUFY3 isoform 3 (UniProt Q7L099): the log2 fold change was -0.015. Still for that read-out and setting: the figure for RCOR3 isoform 3 (UniProt Q9P2K3) is 0.02.

Compound in the next experiment: CN1CCC(CNc2ccc3ncc(-c4cccc(OC(F)(F)F)c4)n3n2)CC1
The description is as above. The method in brief: as §1
Regarding RARS2 (UniProt Q5T160), the log2 fold change was -0.143. RRP36 (UniProt Q96EU6): the log2 fold change is 0.288. On the same count and under the same terms, next, RCOR1 (UniProt Q9UKL0): -0.037. For RBM48 isoform 2 (UniProt Q5RL73), the log2 fold change was 0.114. For RPS18 (UniProt P62269), the log2 fold change was 0.11. As for RPA3 (UniProt P35244), the log2 fold change is 0.039.

As for RPS6KA3 (UniProt P51812), the log2 fold change is -0.192. Same read-out and setting: the figure for RHOXF2 (UniProt Q9BQY4) is -0.073. Take SCAMP2 (UniProt O15127): the log2 fold change is -0.1. For SAMD4B (UniProt Q5PRF9), the log2 fold change is -0.308. As for RAD50, A0A494C0Y7, the log2 fold change was 0.04. For the target RNF167 (UniProt Q9H6Y7), the log2 fold change was -0.097.

Take SLC19A1 (UniProt P41440): the log2 fold change was 0.172. Regarding SH2D1B (UniProt O14796), the log2 fold change was -0.174. RHOA (UniProt P61586): the log2 fold change is 0.01. As to RNPEP (UniProt Q9H4A4), the log2 fold change is -0.119. RAB3IL1 (UniProt E9PK89): the log2 fold change is -0.342.

Turning to RDH10 (UniProt Q8IZV5), the log2 fold change was 0.09. For the target RAF1 isoform 2 (UniProt P04049), the log2 fold change is -0.222.

For the target RBBP6 (UniProt Q7Z6E9), the log2 fold change was -0.014.

For the target ROCK1 (UniProt Q13464), the log2 fold change was 0.096. The same measure, in the same setting: next, RUFY1 (UniProt Q96T51): -0.058; RAD51 (UniProt Q06609): 0.051.

Regarding SCO2 (UniProt O43819), the log2 fold change is -0.187. With SELENOH (UniProt Q8IZQ5), the log2 fold change was 0.065. In the case of RPS25 (UniProt P62851), the log2 fold change was 0.146. With RTF2 (UniProt Q9BY42), the log2 fold change was 0.161.

For RAB5IF isoform 5 (UniProt Q9BUV8), the log2 fold change is 0.092. On the same count and under the same terms, the figure for SIK3 (UniProt H0Y4E8) is -0.071. With RUFY3 isoform 3 (UniProt Q7L099), the log2 fold change was -0.048. As to RCOR3 isoform 3 (UniProt Q9P2K3), the log2 fold change is -0.011.
